JMJD2A Tudor inh: JMJD2A Tudor domain (human) inhibition | AlphaScreen JMJD2A-Tudor / H3K4me3 peptide binding | Potency, µM (highest dose often 114 µM), for the others: top-dose activity change, negative = inhibition, actives largely listed as inhibitors | actives 4.4% (n = 390,000); also: potency is read from the fitted curve at half-maximal effect; % is scaled to controls: 0 for no effect and ±100 for the full control effect; nearly all actives have a fitted effect of over 50% in size
CtBP-E1A inh: inhibitors of CtBP/E1A interaction | activity change, % (concentration not given with the values) | actives 0.49% (n = 340,000) | AlphaScreen GST-E1A/His-CtBP binding, 1536-well; active compounds read low | AID 651724; in the data active = activity change below about -65%; inconclusive = mostly about -30% to -63%; also: % is scaled to controls: 0 for no effect and ±100 for the full control effect
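In 5 uL wells, 23 nL compound meets equimolar GST-E1A and His-CtBP (5X stock 125 nM each) for 2 h, 37 °C. Beads (5X, 50 ug/mL) then 1 h, 37 °C, dark.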
HP1b chromo inh: inhibitors of HP1-beta chromodomain binding to methylated histone tails. Potency, µM (highest dose often 114 µM), without a hit: top-dose activity change, negative = inhibition, hits mostly inhibitors. P83916. AlphaScreen HP1-beta / biotin-H3K9me3 peptide binding. AID 540317. actives 0.56% (n = 390,000); also: potency is read from the fitted curve at half-maximal effect; nearly all actives have a fitted effect of over 70% in size
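AlphaScreen: HP1-beta (50 nM) preformed 30 min with biotin-H3(1-18)K9me3 peptide (50 nM) in PBS pH 7.4, 0.01% Tween-20. Compound added for 30 min at RT, then streptavidin donor/nickel chelate acceptor beads (10 ug/mL) for 30 min.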
Six1-Eya2 inh: blocks human Six1 binding to Eya2. activity change, % (test concentration not listed). actives 0.56% (n = 360,000). AlphaScreen GST-Six1/His-Eya2 binding, biochemical; active compounds read low; in the data active = activity change below about -65%; inconclusive = mostly about -30% to -63%; also: % is scaled to controls: 0 for no effect and ±100 for the full control effect
Target sequence (O00167 whole entry, looked up): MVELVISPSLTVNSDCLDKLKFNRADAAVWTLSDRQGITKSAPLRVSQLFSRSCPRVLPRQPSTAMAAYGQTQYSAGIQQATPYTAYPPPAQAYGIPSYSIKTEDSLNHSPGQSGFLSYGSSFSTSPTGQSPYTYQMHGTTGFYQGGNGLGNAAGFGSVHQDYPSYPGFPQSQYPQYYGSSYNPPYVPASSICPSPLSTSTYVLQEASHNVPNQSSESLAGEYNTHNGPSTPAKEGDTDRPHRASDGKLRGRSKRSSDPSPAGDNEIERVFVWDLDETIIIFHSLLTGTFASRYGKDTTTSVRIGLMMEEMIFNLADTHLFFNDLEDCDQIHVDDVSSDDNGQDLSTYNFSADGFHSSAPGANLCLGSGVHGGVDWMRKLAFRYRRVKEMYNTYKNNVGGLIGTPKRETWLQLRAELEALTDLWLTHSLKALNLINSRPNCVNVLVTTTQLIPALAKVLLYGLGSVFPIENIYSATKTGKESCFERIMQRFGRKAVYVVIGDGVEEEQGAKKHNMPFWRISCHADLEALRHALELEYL
Target sequence (Q15475 whole entry, looked up): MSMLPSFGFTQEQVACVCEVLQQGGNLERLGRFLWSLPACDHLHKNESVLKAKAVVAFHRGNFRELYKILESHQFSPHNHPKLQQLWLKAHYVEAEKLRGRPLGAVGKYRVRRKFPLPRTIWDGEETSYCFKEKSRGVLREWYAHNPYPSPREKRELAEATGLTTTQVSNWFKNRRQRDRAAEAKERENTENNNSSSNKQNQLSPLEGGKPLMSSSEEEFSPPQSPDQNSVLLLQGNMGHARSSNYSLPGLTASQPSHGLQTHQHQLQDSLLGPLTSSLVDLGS
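GST-Six1 + His-Eya2 (5X stock: 250/500 nM); Tris pH 8.0, 300 mM NaCl, 0.05% BSA, 0.02% Tween 20; GSH donor/Ni acceptor beads; 1 h 37 °C dark; AlphaScreen readout.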
G9a inh: G9a (human) methyltransferase inhibition. Q96KQ7. G9a H3K9 monomethylation, AlphaScreen, 2 h. Potency, µM (titrated, usually from 102 µM), for inactives: at the highest dose activity, negative = inhibition, hits mostly inhibitors. actives 8.8% (n = 350,000). AID 504332; also: potency is read from the fitted curve at half-maximal effect; % is scaled to controls: 0 for no effect and ±100 for the full control effect; nearly all actives have a fitted effect of over 75% in size
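Compounds were preincubated with 20 nM G9a for 15 min, after which biotinylated H3K9 peptide (500 nM) and SAM (20 uM) started a 2 h room-temperature reaction. Monomethylated product was quantified by antibody-based AlphaScreen chemiluminescence.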
BAZ2B inh: blocks human BAZ2B | AID 504333 | actives 4.4% (n = 360,000) | AlphaScreen BAZ2B-H3K14Ac peptide displacement | Potency, µM (top dose mostly 114 µM), without a hit: top-dose activity change, negative = inhibition, usual class: inhibitors; also: potency is read from the fitted curve at half-maximal effect; % is scaled to controls: 0 for no effect and ±100 for the full control effect; nearly all actives have a fitted effect of over 60% in size
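In this displacement format the biotinylated H3(5-23) peptide acetylated at Lys14 serves as ligand at 50 nM, with BAZ2B at 50 nM in PBS pH 7.4 containing 0.01% Tween-20. Donor and acceptor beads are 10 ug/mL final.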
Starred values were filed as active, the others as inactive; ? = inconclusive; . = no result shown; [ ] = another dose, or the depositor's remark. In the library only some 10% were active in any assay of this set; here they are far more common. Unless noted, calls follow the shape of the dose curve; as a rule, active = well fitted inhibition curve with a large enough effect; inconclusive = small, poorly fitted or top-dose-only effect; inactive = no such curve, though single readings can be large or run the other way.

SMILES	JMJD2A Tudor inh	CtBP-E1A inh	HP1b chromo inh	Six1-Eya2 inh	G9a inh	BAZ2B inh
CCc1ccccc1NC(=O)CSC1=Nc2ccccc2C2=NC(Cc3ccccc3)C(=O)N12 (stereo not drawn)	-33.1%	.	13.0%	.	4.5%[59 µM]	-9.6%
O=C(c1ccco1)N1CCN(Cc2nnnn2CC2CCCO2)CC1 (stereo not drawn)	28.2µM*	.	40.1%	0.7	?	-30.3%
NCCCCCCCCCCN	.	.	.	.	67.4%[59 µM]	.
CC(C)N(C(=O)[C@H]1C[C@H](CC(=O)NCCc2ccccn2)C(=O)N2CCc3c([nH]c4cc(-c5ccco5)ccc34)[C@]12C)C(C)C	56.2µM*	-5.6	-36.5%	-9.1	.	.
Cn1cnnc1SCC(=O)NCCc1ccccc1	-9.7%	-11.7	-1.0%	-8.6	17.1%	8.4%
CCN(CC(=O)Nc1ccccc1OC)C(=O)c1ccc2[nH]c3c(c2c1)CC(C)CC3 (stereo not drawn)	?	-27.6	-23.9%	-22.9	-11.9%[12.7 µM]	?
CCOC(=O)c1ccc2c(c1)n(CCCS(=O)(=O)[O-])c(/C=C/c1ccc(Cl)cc1)[n+]2CC	2.8%	-3.0	18.9%	3.1	.	0.4%
CS(=O)(=O)c1nc(-c2ccc(F)cc2)cc(C(F)(F)F)n1	-10.4%	-5.4	64.1%	-4.5	44.7µM*	-3.4%
CCCOc1ccc(/C=N/Nc2ccccc2[N+](=O)[O-])c(OCCC)c1	14.1µM*	?	22.4µM*	?	8.91µM*	2.51µM*
COc1cccc(CNC(=O)[C@H](CCSC)NC(=O)N2CCn3c2nc2ccccc23)c1	-21.9%	-8.3	23.9%	-4.5	50.1µM*	?
CCn1cc(C(=O)NCCc2ccccc2)c(=O)c2cc(S(=O)(=O)N(C)C3CCCCC3)ccc21	-20.0%	.	22.2%	.	-33.9%[59 µM]	.
O=C(/C=C/c1ccc([N+](=O)[O-])cc1)Nc1ncc([N+](=O)[O-])s1	-30.6%	.	9.5%	-0.5	50.1µM*	35.5µM*
Cc1ccc(-c2nc(SCC(=O)N3CCc4ccccc43)c3c(=O)n(C)c(=O)n(C)c3n2)cc1	-10.7%	.	15.4%[57 µM]	.	22.9%[59 µM]	0.8%
Cc1ccc(-c2noc(CN(C(=O)COc3cc(C)cc(C)c3C)C(C)C)n2)cc1	8.4%	.	51.9%	.	26.8%[59 µM]	3.6%
CCN(CC)S(=O)(=O)c1cc(-c2nn(C)c(=O)c3ccccc23)ccc1C	?	5.6	-1.6%	10.3	?	50.1µM*
CCc1nnc(SCc2nc(-c3ccc(OC)c(OC)c3)oc2C)c2cc3sc(C)cc3n12	-15.8%	.	12.3%	.	-28.3%[59 µM]	-12.2%
CC1CCN(c2nc(-c3ccccc3O)nc3ccccc23)CC1	22.1%	7.5	67.5%	-1.1	4.9%[59 µM]	0.3%
O=C(Nc1cc(F)ccc1F)c1ccc2c(c1)nnn2C1CCCC1	-7.5%	.	20.5%	.	-2.6%[59 µM]	1.2%
Cn1cnnc1SCC(=O)c1ccc(O)c(O)c1	-7.7%	-0.1	18.4%	-1.3	7.08µM*	?
CC1=CC(c2ccccc2)n2nc(NS(=O)(=O)c3ccc(C)cc3)nc2N1 (stereo not drawn)	-11.9%	0.9	27.0%	-4.6	17.8µM*	?
CCCOc1ccc(C(=O)NNC(=S)NC(=O)c2cccs2)cc1	?	-26.7	-11.7%[57 µM]	-1.8	?	-25.7%
CCn1c(=O)cc(OCC(=O)NCc2ccc(F)cc2Cl)c2ccccc21	-1.7%	.	35.8%	.	-4.8%[59 µM]	-18.0%
NC(=O)C1CCCN(Cc2ccc(Cl)cc2)C1 (stereo not drawn)	3.16µM*	-2.7	-55.6%	1.3	3.55µM*	79.4µM*
N#Cc1nc(-c2ccc(COc3ccc(Cl)cc3)o2)oc1N1CCCCC1	?	.	-8.1%	.	3.16µM*	?
COc1ccc(C(=O)NCC(c2ccc(N(C)C)cc2)N2CCc3ccccc32)cc1 (stereo not drawn)	7.08µM*	.	10µM*	.	10µM*	8.91µM*
SMILES	JMJD2A Tudor inh	CtBP-E1A inh	HP1b chromo inh	Six1-Eya2 inh	G9a inh	BAZ2B inh
Cc1nc(NC(=O)c2ccco2)sc1-c1csc(Nc2ccc(Cl)cc2Cl)n1	?	-3.0	0.5%	-11.9	?	-31.1%
COc1cccc(CNC(=O)NCc2noc3ccc(C)cc23)c1	-10.6%	.	30.6%	.	-32.5%[59 µM]	-11.9%
CCCc1c(C(=O)Nc2ccc(C(F)(F)F)cc2)cnn1-c1ccccc1	-6.0%	10.1	43.4%	7.0	33.0%	1.5%
O=C(/C=C/c1ccco1)NCc1ccc2c(c1)OCO2	-9.7%	-9.3	15.9%	-6.7	20µM*	-13.1%
CN(C)c1ccc(C2/C(=C(/O)c3ccc(Br)cc3)C(=O)C(=O)N2C)cc1 (stereo not drawn)	?	.	7.8%	-5.2	39.8µM*	-3.4%
CCOC(=O)c1c(C)[nH]c(O)c1C=Nc1ccccc1	?	?	-16.6%	-29.0	1.4%	50.1µM*
CCn1c2ccccc2c2cc(CN3CCN(C(=O)c4ccco4)CC3)ccc21	35.5µM*	-21.1	?	-23.5	?	?
CCn1c(=N)c(C(=O)NCC2CCCO2)cc2c(=O)n3cc(C)ccc3nc21 (stereo not drawn)	-8.0%	.	43.8%	.	-27.7%[59 µM]	0.6%
O=C(CSc1ccc(Cl)cc1)c1ccco1	79.4µM*	-0.4	?	-23.9	?	.
COc1ccc(C(=O)NNC(=O)CNC(=O)C2CCCCC2)cc1	-4.3%	2.2	43.8%	-5.1	9.9%	1.5%
Cc1cccn2c(=O)c3cc(C(=O)Nc4ccc(Cl)c(Cl)c4)sc3nc12	9.2%	.	36.0%	.	7.3%[59 µM]	1.4%
COc1ccc(Cn2c(=O)c3oc4ccccc4c3n(Cc3cccc(C)c3)c2=O)cc1	-6.6%	.	26.1%	.	-5.8%[59 µM]	-8.5%
c1ccc(-c2sc3ccccc3c2-c2ccc(OCCN3CCCC3)cc2)cc1	50.1µM*	-4.2	-15.1%	-20.1	.	.
Cc1ccc(-c2cc(C(=O)N3CCN(S(=O)(=O)c4ccc(Br)cc4)CC3)[nH]n2)cc1C	-17.5%	.	19.1%	.	4.3%[59 µM]	-4.8%
CC1=C(C(=O)Nc2ccccc2)C(CC(C)C)n2nc(SCc3ccccc3C)nc2N1 (stereo not drawn)	-14.7%	.	18.5%	.	?	-18.0%
COc1ccc(NC(=O)c2ccccc2)c([N+](=O)[O-])c1	-35.7%	-6.4	-22.9%	-4.8	79.4µM*	?
Cc1ccc2[nH]c(-c3cccc(N)c3)cc2c1	?	-5.3	?	1.6	50.1µM*	50.1µM*
COc1cccc(-n2c(N)c(C#N)c3ccc([N+](=O)[O-])cc3c2=O)c1	.	.	.	.	9.9%	3.4%
Cc1cc(C)c(C)c(S(=O)(=O)N[C@@H](C)C(=O)OCc2cc(=O)n3cc(Br)ccc3n2)c1C	-25.7%	-2.1	17.1%	-5.0	?	50.1µM*
Cc1[nH]n(-c2ccccc2)c(=S)c1C=Nc1ccc([N+](=O)[O-])cc1	1.78µM*	-2.1	?	-10.3	0.891µM*	10µM*
CCc1ccc2oc(C(=O)Nc3cc(C)ccc3C)cc(=O)c2c1	-3.1%	.	40.1%	.	6.5%[59 µM]	0.3%
